These results are taken from PubChem BioAssay AID1857 (The Scripps Research Institute Molecular Screening Center, 2009).

Screen size: about 1,300 compounds; about 290 (22%) were called active. The list is a sample of the results. Values without a mark were called inactive.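 How the source made its calls: active means inhibition above the mean of all tested compounds plus 3 SD (cut at about 19% in these data); inactive means the rest.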

The test system of the assay is VIM-2 metallo-beta-lactamase (Pseudomonas aeruginosa). Put plainly: VIM-2 CCF2 hydrolysis inhibition, orthogonal readout – biochemical, FRET, epi-absorbance artifact exclusion, artefact control for selective VIM-2 inhibitor project, confirmation (AID 1857).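 Further: 0% = VIM-2 plus DMSO and 100% = no enzyme wells.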 The conditions noted are these: purified VIM-2, CCF2 FRET substrate hydrolysis; at 5.6 µM; hits give high values.
With `COc1cc(-c2nn3c(-c4cccc(C)c4)nnc3s2)cc(OC)c1OC`, the inhibition was 22.2% (active).
The result for `COc1cc(/C=N/Nc2nn3cnnc3c3ccccc23)cc(OC)c1OC` reads 0.17%; that for `CCN1CCN(C(=O)Cn2nc(C)n3c(cc4c(OC)cccc43)c2=O)CC1`, 1.55%.
The result for `CCOc1cc(/C=C2\SC(N3CCCC(C)C3)=NC2=O)ccc1O` (stereo not given) reads -2.85%; that for `COc1ccc(Cc2nnc(NS(=O)(=O)Cc3ccccc3)s2)cc1`, 29.2% (active); that for `Cn1c2ccccc2c(=O)c2c(O)cccc21`, -1.24%.
For `CCOC(=O)N1CCN(C(=O)C2CCN(c3ncnc4c3sc3cccc(F)c34)CC2)CC1` the value was 1.58%; for `CCCc1ccc(OCCNC(=O)c2ccco2)cc1`, -1.44%.
In the case of `O=C1Nc2cc(C(=O)N3CCC(N4CCCCC4)CC3)ccc2S/C1=C\c1ccccc1`, the inhibition was 53.6% (active).
Turning to `Cn1c(-c2sccc2OCc2cccc(C(F)(F)F)c2)n[nH]c1=S`, the inhibition was 58.2% (active).
For `CCN(CC)c1ccc2cc(C(N)=O)/c(=N\NC(=O)c3ccncc3)oc2c1` the value was 11.1%; for `Clc1cc(-c2ccc(/C=N/n3cnnc3)o2)ccc1Br`, -1.55%; for `COc1ccc(-c2nn3c(-c4ccccc4)nnc3s2)cc1OC`, 1.85%.
The result for `CC(=O)c1ccc(-c2ccc(Cn3c(C)nc4cc(N)c(C)nc43)cc2)cc1` reads 42.1% (active); that for `Cc1cccn2c(=O)c(C=O)c(Nc3ccc(S(N)(=O)=O)cc3)nc12`, 2.01%.
In the case of `CCC1CCCCN1CCCNC(=O)c1cc2c(Cl)nc3ccccc3c2s1` (stereo not given), the inhibition was 3.62%.
The result for `COC(=O)c1c(NC(=O)c2ccc(S(=O)(=O)N3CCOCC3)cc2)sc2c1CCN(C(C)C)C2` reads 1.2%; that for `Cn1c(=O)c2c(nc(N3CCOCC3)n2CCNC2=NCCC2)n(C)c1=O`, 1.09%; that for `CCN1CCCC1CNC(=O)c1cc2c(=O)n(C)c3ccccc3c2n1C` (stereo not given), -2.42%.
For the molecule `CCN(CC)CCOc1ccc2c(c1)C(=NNC(=O)c1ccccn1)c1cc(OCCN(CC)CC)ccc1-2`, the inhibition was 2.33%.
The result for `Fc1ccc(-c2ccc(CNCc3ccccn3)o2)cc1Cl` reads -13.3%; that for `Cc1ccc2nc(C)c3c(c2c1)N(c1ccccc1)CC3`, -1.46%; that for `CNC(=O)c1ccsc1NC(=O)c1ccc(S(=O)(=O)N2CCOCC2)cc1`, 37.1% (active).
For `CCOCCCNc1c(CC)c(C)c(C#N)c2nc3ccccc3n12` the value was 0.59%.
For `COc1ccc(/C=N/N(C)C2=NS(=O)(=O)c3ccccc32)cc1OC` the value was -2.83%.
